# Reference: PubChem BioAssay
# Calls of active or inactive are those of the source.
# Tests used:
# [1] = test system: Plasmodium falciparum Sir2 (PF13_0152, Sir2A); experiment: Plasmodium falciparum Sir2A binding compounds – biochemical, small-molecule microarray, 635 nm fluorescence, primary screen (AID 1098); conditions: fluorescence 635 nm, higher = more signal;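 note: score merges spot fluorescence intensity with its signal-to-noise ratio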
# [2] = probe aDKK1 binding to arrayed compounds – biochemical, biotinylated probe, 635/667 nm fluorescence, primary screen (AID 1099); conditions: small-molecule microarray, higher = more signal;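 note: score merges 667nm spot fluorescence with signal to noise across triplicate slides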
# [3] = probe aCHRDL2 binding to arrayed compounds – biochemical, biotinylated probe, 635/667 nm fluorescence, primary screen (AID 1100); conditions: small-molecule microarray, higher = more signal
# [4] = change in splice reporter luminescence, either direction, cell-based, HEK293, spliceosome inhibition project, primary screen (AID 1101); conditions: HEK293 splicing luciferase reporter, 24 h, higher = more signal, called active from +8 up or from −8 down;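 note: HEK293 cells carrying a splicing-competent luciferase reporter gene; test concentration not given here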
# [5] = molecular target: Fibroblast growth factor 10 (Homo sapiens) (UniProt O15520); experiment: compounds binding fibroblast growth factor 10 – biochemical, small-molecule microarray, 635 nm fluorescence, primary screen (AID 1102); conditions: FGF10 binding, fluorescence 635 nm, higher = more signal
# [6] = test system: glycogen synthase kinase-3 (GSK3A per assay name; protocol says GSK3B); experiment: compounds binding glycogen synthase kinase-3 – biochemical, small-molecule microarray, 635 nm fluorescence, GSK3A, primary screen (AID 1103); conditions: fluorescence 635 nm, higher = more signal; note: the record names both GSK3A and GSK3B
# [7] = molecular target: Epidermal growth factor receptor (Homo sapiens) (UniProt P00533); experiment: compounds binding epidermal growth factor receptor – biochemical, small-molecule microarray, 635 nm fluorescence, primary screen (AID 1104); conditions: EGFR binding, higher = more signal;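 note: score merges 667 nm emission intensity with spot signal to noise over triplicate slides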
# [8] = molecular target: Follistatin-related protein 3 (Homo sapiens) (UniProt O95633); experiment: compounds binding follistatin-related protein 3 – biochemical, small-molecule microarray, 635 nm fluorescence, primary screen (AID 1105); conditions: FSTL3 binding, higher = more signal;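 note: score merges emission near 667 nm and signal to noise per printed spot across three slides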
# [9] = molecular target: Dickkopf-related protein 1 (Homo sapiens) (UniProt O94907); experiment: small molecules binding DKK1 protein – biochemical, small-molecule microarray, 635 nm fluorescence scan, primary screen (AID 1106); conditions: higher = more signal;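 note: score merges emission near 667 nm with signal to noise over three replicate slides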
# [10] = test system: Inhibin beta A chain (activin A); experiment: small molecules binding activin A – biochemical, small-molecule microarray, 635 nm fluorescence scan, primary screen (AID 1107); conditions: INHBA, higher = more signal;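 note: mouse activin A protein probed at 4.33 µg/mL on printed slides; score merges bound-protein fluorescence near 667 nm with spot signal-to-noise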
# [11] = test system: Human papillomavirus type 1a protein E7 (residues 44-93); experiment: small molecules binding HPV E7 44-93 – biochemical, small-molecule microarray, residues 44-93, 635 nm fluorescence, primary screen (AID 1108); conditions: fluorescence 635 nm, higher = more signal;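 note: E7 fragment applied at 1 µg/mL in TBST for 1 h at 4 C; score combines spot fluorescence with its signal to noise ratio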
# [12] = hepatitis C replication reporter changes, two-sided – Huh7 cells, luciferase reporter, HCV replication inhibitor project, primary screen (AID 1109); conditions: Huh7 HCV replicon luciferase reporter, 48 h; higher = more signal;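 note: huh7 hepatoma cells harbouring a luciferase neomycin HCV replicon reporter; luciferase luminescence as measure of HCV replicon replication; test concentration not given here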
# [13] = molecular target: Left-right determination factor 2 (Homo sapiens) (UniProt O00292); experiment: small molecules binding LEFTY2 protein – biochemical, small-molecule microarray, 635 nm fluorescence scan, primary screen (AID 1110); conditions: higher = more signal
# [14] = molecular target: Calmodulin-1 (Homo sapiens) (UniProt P0DP23); experiment: small molecules binding calmodulin-1 with EGTA – biochemical, small-molecule microarray, Cy5-labelled CALM1, profiling panel (AID 1111); conditions: Cy5-CALM1 binding fluorescence, higher = more signal;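 note: labelled calmodulin applied in Tris saline Tween buffer holding calcium plus EGTA and DTT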
# [15] = molecular target: Calmodulin-1 (Homo sapiens) (UniProt P0DP23); experiment: small molecules binding Ca-loaded calmodulin-1 – biochemical, small-molecule microarray, Cy5-labelled CALM1, plus calcium, artefact control for SMM control-protein annotation, profiling panel (AID 1112); conditions: Cy5-CALM1 binding fluorescence, higher = more signal;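 note: score merges spot fluorescence with signal to noise from triplicate slides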
# [16] = probe aWnt5a binding to arrayed compounds – biochemical, biotinylated probe, 635/667 nm fluorescence, primary screen (AID 1113); conditions: small-molecule microarray, higher = more signal;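 note: score merges 667 nm fluorescence intensity with signal-to-noise per printed feature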
# [17] = probe aShh binding to arrayed compounds – biochemical, biotinylated probe, 635/667 nm fluorescence, primary screen (AID 1114); conditions: small-molecule microarray, higher = more signal;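 note: probe is biotin-labelled aShh protein from a stem cell growth factor screen; measures binding of labelled protein to compounds printed on the slide; score merges feature fluorescence at 667 nm with signal-to-noise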
# [18] = probe aNog binding to arrayed compounds – biochemical, biotinylated probe, 635/667 nm fluorescence, primary screen (AID 1115); conditions: small-molecule microarray, higher = more signal;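 note: probe is biotinylated aNog protein used at 0.15 µg/mL for 1 h at 4 C; z-score combines 667 nm fluorescence of each spot with its signal to noise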
# [19] = molecular target: Torsin-1A-interacting protein 1 (Homo sapiens) (UniProt Q5JTV8); experiment: compound microarray binding of lysate hLAP1 – cell lysate, small-molecule microarray, COS7 lysate, 635/667 nm fluorescence, primary screen (AID 1116); conditions: 635 nm fluorescence, higher = more signal
# [20] = molecular target: Alpha-bungarotoxin (Bungarus multicinctus) (UniProt P60615); experiment: compounds binding labelled alpha-BTX control protein – biochemical, small-molecule microarray, Alexa647 label, 635/667 nm fluorescence, artefact control for SMM control protein annotation, profiling panel (AID 1117); conditions: alpha-BTX-A647 binding fluorescence, higher = more signal
# Chain of Alpha-bungarotoxin (Bungarus multicinctus) (P60615 whole entry, looked up): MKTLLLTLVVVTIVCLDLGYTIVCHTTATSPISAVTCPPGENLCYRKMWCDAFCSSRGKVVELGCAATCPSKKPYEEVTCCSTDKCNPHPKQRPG
# Chain of Dickkopf-related protein 1 (Homo sapiens) (O94907 whole entry, looked up): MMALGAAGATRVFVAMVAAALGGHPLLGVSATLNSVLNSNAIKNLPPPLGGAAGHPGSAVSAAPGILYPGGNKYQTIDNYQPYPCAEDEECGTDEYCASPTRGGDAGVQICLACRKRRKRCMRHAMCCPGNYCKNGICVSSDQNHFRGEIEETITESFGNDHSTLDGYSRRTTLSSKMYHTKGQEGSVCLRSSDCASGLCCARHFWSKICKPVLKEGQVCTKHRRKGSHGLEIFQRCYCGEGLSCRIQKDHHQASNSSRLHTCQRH
# Chain of Fibroblast growth factor 10 (Homo sapiens) (O15520 whole entry, looked up): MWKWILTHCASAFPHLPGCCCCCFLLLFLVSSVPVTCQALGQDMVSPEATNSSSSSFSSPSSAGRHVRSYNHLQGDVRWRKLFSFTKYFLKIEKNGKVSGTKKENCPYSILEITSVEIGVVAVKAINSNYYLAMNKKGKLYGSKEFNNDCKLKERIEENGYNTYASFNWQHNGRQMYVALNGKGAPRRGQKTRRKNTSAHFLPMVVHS
# Chain of Epidermal growth factor receptor (Homo sapiens) (P00533 whole entry, looked up): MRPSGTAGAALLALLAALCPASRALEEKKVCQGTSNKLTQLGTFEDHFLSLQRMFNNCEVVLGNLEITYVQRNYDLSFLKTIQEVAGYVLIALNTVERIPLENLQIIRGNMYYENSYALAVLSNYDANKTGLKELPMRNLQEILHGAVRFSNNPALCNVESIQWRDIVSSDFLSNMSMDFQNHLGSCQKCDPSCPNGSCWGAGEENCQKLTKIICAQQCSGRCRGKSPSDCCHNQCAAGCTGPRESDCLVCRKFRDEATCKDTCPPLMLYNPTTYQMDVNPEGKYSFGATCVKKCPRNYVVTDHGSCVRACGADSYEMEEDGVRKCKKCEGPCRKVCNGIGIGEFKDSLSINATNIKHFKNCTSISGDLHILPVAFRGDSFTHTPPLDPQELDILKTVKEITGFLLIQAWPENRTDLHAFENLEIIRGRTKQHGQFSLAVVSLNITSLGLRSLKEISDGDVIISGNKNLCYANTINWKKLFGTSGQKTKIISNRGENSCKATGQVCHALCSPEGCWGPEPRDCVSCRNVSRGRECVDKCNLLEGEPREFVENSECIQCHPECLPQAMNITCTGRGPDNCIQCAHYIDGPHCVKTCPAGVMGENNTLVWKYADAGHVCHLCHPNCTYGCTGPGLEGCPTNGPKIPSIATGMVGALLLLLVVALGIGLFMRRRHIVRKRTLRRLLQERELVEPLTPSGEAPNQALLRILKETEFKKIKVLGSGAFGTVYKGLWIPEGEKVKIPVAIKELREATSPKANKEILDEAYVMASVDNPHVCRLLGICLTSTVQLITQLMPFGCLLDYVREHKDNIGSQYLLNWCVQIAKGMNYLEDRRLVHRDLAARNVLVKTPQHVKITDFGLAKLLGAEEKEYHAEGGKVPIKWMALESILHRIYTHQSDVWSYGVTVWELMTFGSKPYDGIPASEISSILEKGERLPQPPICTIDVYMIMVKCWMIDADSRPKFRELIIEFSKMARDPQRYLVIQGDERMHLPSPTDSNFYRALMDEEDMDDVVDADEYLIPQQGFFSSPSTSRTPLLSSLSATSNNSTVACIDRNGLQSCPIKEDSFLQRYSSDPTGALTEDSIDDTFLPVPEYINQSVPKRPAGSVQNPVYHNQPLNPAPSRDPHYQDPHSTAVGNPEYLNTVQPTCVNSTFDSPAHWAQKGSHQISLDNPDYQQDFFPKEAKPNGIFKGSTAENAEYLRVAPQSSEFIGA
# Chain of Torsin-1A-interacting protein 1 (Homo sapiens) (Q5JTV8 whole entry, looked up): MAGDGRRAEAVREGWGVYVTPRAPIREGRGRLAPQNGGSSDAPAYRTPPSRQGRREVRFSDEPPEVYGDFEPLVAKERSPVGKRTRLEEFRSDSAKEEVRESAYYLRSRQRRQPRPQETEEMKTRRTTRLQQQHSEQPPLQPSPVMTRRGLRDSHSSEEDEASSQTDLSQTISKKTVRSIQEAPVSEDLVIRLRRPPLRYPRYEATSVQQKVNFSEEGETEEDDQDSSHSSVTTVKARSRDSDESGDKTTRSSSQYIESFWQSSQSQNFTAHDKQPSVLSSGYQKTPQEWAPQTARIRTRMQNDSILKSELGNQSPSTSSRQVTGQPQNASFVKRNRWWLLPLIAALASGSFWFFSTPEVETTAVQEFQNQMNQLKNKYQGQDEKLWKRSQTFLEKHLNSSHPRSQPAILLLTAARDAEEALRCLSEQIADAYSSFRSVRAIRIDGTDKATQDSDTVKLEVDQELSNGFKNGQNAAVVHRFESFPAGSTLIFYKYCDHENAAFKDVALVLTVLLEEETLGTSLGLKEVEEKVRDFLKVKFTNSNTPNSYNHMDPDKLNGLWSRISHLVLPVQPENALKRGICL
# Chain of Follistatin-related protein 3 (Homo sapiens) (O95633 whole entry, looked up): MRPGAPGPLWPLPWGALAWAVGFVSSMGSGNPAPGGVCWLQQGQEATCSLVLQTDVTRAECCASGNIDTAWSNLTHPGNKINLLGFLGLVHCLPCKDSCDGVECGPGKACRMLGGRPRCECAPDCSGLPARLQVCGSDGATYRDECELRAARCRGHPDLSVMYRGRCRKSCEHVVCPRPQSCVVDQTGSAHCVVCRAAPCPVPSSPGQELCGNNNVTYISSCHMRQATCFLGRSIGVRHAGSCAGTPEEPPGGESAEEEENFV
# Chain of Left-right determination factor 2 (Homo sapiens) (O00292 whole entry, looked up): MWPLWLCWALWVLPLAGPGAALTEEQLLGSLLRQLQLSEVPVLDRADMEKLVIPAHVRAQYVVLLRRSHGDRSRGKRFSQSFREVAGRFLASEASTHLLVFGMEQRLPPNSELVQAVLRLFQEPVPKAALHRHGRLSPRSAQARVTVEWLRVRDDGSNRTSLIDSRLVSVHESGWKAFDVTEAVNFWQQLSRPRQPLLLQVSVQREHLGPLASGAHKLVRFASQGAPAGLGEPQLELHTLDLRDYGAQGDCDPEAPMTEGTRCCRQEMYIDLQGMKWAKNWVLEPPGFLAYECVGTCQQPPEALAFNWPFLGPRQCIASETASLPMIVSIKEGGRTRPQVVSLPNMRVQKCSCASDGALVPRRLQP
SMILES,composite z-score [1],composite z-score [2],composite z-score [3],z-score [4],composite z-score [5],composite z-score [6],composite z-score [7],composite z-score [8],composite z-score [9],composite z-score [10],composite z-score [11],z-score [12],composite z-score [13],composite z-score [14],composite z-score [15],composite z-score [16],composite z-score [17],composite z-score [18],composite z-score [19],composite z-score [20]
COC(=O)[C@@]1(Cc2ccc(OC)cc2)[C@H]2c3cc(C(=O)N(C)C)n(Cc4ccccn4)c3C[C@H]2CN1C(=O)c1ccccc1,1.04,1.2,1.36,-1.71 (inactive),-0.024,-0.305,-0.627,-0.317,-0.659,-1.71,-0.0851,-0.741,-0.479,2.86,1.41,0.0859,0.645,1.86,3.05,1.13
C=CC[C@@]12N=C(c3ccc(OCCCO)cc3)O[C@@H]1c1ccccc1N(C)C2=O,1.13,0.178,0.899,-0.933 (inactive),1.38,1.32,0.166,0.964,0.498,1.1,1.16,-1.56,0.0838,0.422,-0.206,0.14,0.547,-0.621,-0.0062,1.21
C=C(C)[C@@H]1CC=C(C(O)C2C=CC3C(=O)N(c4ccccc4)C(=O)C3N2Nc2ccccc2)CC1 (stereo not given in full),0.972,1.06,0.906,0.0541 (inactive),0.852,1.32,-0.747,1.15,0.364,0.622,0.478,-1.38,0.261,2.06,0.103,0.212,0.642,1.95,1.79,2.62
COCCOC(=O)N1C(=O)[C@@]2(c3cc(C#Cc4ccc(OC)cc4)ccc31)[C@H](c1ccc(O)cc1)N1[C@H](c3ccccc3)[C@H](c3ccccc3)OC(=O)[C@H]1[C@@H]2C(=O)N1CCc2cc(OC)c(OC)cc2C1,0.888,0.267,-0.0098,-1.34 (inactive),0.636,1.2,0.386,0.914,0.75,-0.0186,1.32,-0.296,0.471,1.74,0.141,0.0017,-0.301,0.27,0.796,0.317
COC(=O)[C@H](Cc1ccccc1)N1CC2=C[C@@H](C3CC3)n3c(=O)n(C)c(=O)n3[C@H]2[C@@H]1[C@@H](O)Cc1ccccc1,0.711,-0.412,-0.5,-0.515 (inactive),0.617,0.658,0.217,0.868,0.312,0.289,1.35,-1.08,0.41,-0.319,0.0057,-0.0718,-0.0035,0.0121,0.685,-0.0518
COc1ccc(CCNC(=O)[C@@]2(Sc3ccc(C)cc3)CC(=O)N(C(C)C)[C@@H]2c2ccc(CO)cc2I)cc1,0.699,0.187,0.778,-0.658 (inactive),-0.316,-1.02,-0.719,-0.645,-0.267,1.08,0.536,-2.41,-1.09,-0.434,0.428,-0.225,-0.0553,0.905,0.341,-0.333
COCCOC(=O)N1C(=O)[C@@]2(c3cc(C#CCNC(N)=O)ccc31)[C@H](C(=O)Nc1nc3ccccc3s1)[C@H]1C(=O)O[C@H](c3ccccc3)[C@H](c3ccccc3)N1[C@@H]2c1ccc(OCCO)cc1,-0.112,0.92,0.795,-0.239 (inactive),1.11,0.755,0.373,0.963,1.15,0.542,1.26,-1.08,0.825,1.37,0.662,0.003,-0.382,-0.229,0.415,1.24
CCCC#C[Si](O[C@H](CC)c1cn(Cc2cccc(Cl)c2)nn1)(C(C)C)C(C)C,0.377,-0.23,-0.45,-1.01 (inactive),1.11,1.05,0.484,0.566,0.52,-0.121,1.3,-0.113,0.431,0.0375,0.169,-0.0944,-0.153,-0.307,0.545,-0.2
CCC[C@@H]1C[C@@]1(CCC)[C@@H](NC(=O)c1ccccc1)c1cccc(Cl)c1,-0.12,2,0.958,0.444 (inactive),0.905,1.09,0.446,0.644,-0.202,1.08,1.37,-0.75,-0.278,1.97,1.43,1.09,1.35,0.311,1.04,1.74
CC(C)=CCN[C@H](CO)c1ccccc1,0.38,-0.274,-0.235,-0.795 (inactive),0.795,-0.366,0.149,0.576,0.749,1.01,0.318,-1.76,0.422,-0.644,-0.881,-0.13,0.0048,-0.278,0.157,0.189
CCc1cccc(NC(=O)O[C@H]2[C@H](OC(=O)Nc3ccccc3-c3ccccc3)[C@@H](OC(=O)Nc3ccccc3-c3ccccc3)[C@@H](OC)O[C@@H]2CO)c1,1.29,0.481,0.648,-2.55 (inactive),1.13,0.954,0.0707,1.38,-0.0897,0.465,1.52,-3.79,0.3,1.71,-0.0011,0.0839,0.432,0.572,1.47,1.53
